Bioassay records as filed in PubChem.
The list is not random: actives were taken first. Their share in the collection is about 3.5%.
TEAD-YAP block = TEAD-YAP interaction inhibition | hit rate 1.4% among 640,000 | HEK-TIYL cells, TEAD-Gal4/YAP UAS-luciferase luminescence | inhibition, % at 9.12 µM; in the data active = inhibition above about 32%;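 note: 0% = median of test compound wells and 100% = reference inhibitor wells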
FBW7 act = human FBW7 E3 ligase activation, primary screen; normalized activity (activation), % at 26.1 µM; AID 1259310; Q969H0; AlphaScreen FBW7–phospho-cyclin E peptide binding, activator screen; hit rate 0.13% among 650,000; in the data active = normalized activity above about 1.9%;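 note: purified mutant Fbw7 with reduced substrate affinity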
GPR151 activ = human GPR151 activation; PathHunter beta-arrestin GPR151 cells, luminescence; activation, % at 11.2 µM; hit rate 1% among 650,000; in the data active = activation above about 4.9%;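 note: 0% = median of compound wells and 100% = cells with positive control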
Target sequence (Q8TDV0 whole entry, looked up): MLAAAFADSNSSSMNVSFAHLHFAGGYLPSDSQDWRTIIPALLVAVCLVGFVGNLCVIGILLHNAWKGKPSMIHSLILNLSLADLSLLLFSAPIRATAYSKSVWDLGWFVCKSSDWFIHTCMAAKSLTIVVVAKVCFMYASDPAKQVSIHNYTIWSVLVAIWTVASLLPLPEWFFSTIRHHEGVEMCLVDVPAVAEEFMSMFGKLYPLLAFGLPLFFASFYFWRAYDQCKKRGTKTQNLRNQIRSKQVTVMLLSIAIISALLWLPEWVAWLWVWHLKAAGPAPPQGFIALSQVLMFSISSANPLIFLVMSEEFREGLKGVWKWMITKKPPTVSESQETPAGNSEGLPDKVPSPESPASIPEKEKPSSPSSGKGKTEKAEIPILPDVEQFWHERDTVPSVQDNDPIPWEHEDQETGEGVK
MITF primary = human MITF inhibition, primary screen | AlphaScreen MITF homodimerization, bead proximity signal | inhibition, % at 2.6 µM | hit rate 0.91% among 650,000 | AID 1259374; in the data active = inhibition above about 50%;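 note: 0% = vehicle wells with protein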
MITF confirm = confirmation of human MITF inhibitors; shares compounds with MITF primary; AlphaScreen MITF homodimerization, biotin/His-MITF beads; inhibition, % at 2.6 µM; hit rate 16% among 4,700; AID 1259372;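 active = inhibition above a cutoff derived from the DMSO control wells, cut at about 28% in these data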;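 note: 0% = MITF dimer wells with DMSO only; inhibitors lower the bead chemiluminescence by keeping MITF from dimerizing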
AlphaScreen DR = optically interferes with AlphaScreen signal in dose response. shares compounds with MITF primary. AlphaScreen optical interference counterscreen, cell-free. IC50, µM. hit rate 6% among 480. AID 1259373; call rule not given here
AS interf ctr = optically interferes with AlphaScreen signal; LysRS AlphaScreen counterscreen, signal interference, triplicate; hit rate 7.6% among 4,700; shares compounds with MITF primary; AID 1259376; inhibition, % at 2.6 µM;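 active = inhibition above a cutoff derived from the DMSO control wells, cut at about 30% in these data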
* marks the source's active call; other numbers are inactive results; nt = no result shown.

SMILES	TEAD-YAP block	FBW7 act	GPR151 activ	MITF primary	MITF confirm	AS interf ctr	others
Cc1cc(C)c(C)c(OCCN2CC(C)OC(C)C2)c1 (stereo not given)	5.0	-0.4	0.3	70.6*	7.8	16.5
Cc1cccc(NC(=O)c2ccc(COc3ccccc3Br)cc2)n1	1.1	-0.4	-0.7	69.5*	-5.0	-4.9
CCc1nnc(NS(=O)(=O)c2ccc(NC(=S)NC(=O)c3ccccc3)cc2)s1	-10.1	2.9*	-0.5	-1.7	nt	nt
Cc1ccc(C(=O)N2CCCC(CCC(=O)N3CCN(c4ccccn4)CC3)C2)cc1C (stereo not given)	3.3	3.6*	-0.6	4.3	nt	nt
COc1cccc(CN2CCN(C(=O)c3ccco3)CC2)c1	6.1	-0.2	-0.4	54.9*	-22.1	-0.5
O=C(Oc1cccnc1)c1ccco1	-10.7	0.1	0.4	9.1	nt	nt
O=C(c1cccc(F)c1)N1CCN(CC2CC3C=CC2C3)CC1 (stereo not given)	-6.3	0.0	-0.2	57.9*	-22.5	3.6
O=C(O)c1ccc(/C=N/Nc2nc3ccccc3s2)cc1	-64.2	-0.1	-8.1	4.4	nt	nt
CCC(C)NC(=O)CSc1nc2ccc(C)cc2cc1C#N (stereo not given)	-9.7	0.1	-0.6	-15.1	nt	nt
OCCC1CN(Cc2ccccc2O)CCN1C1CCCC1 (stereo not given)	-13.4	0.1	0.3	-2.1	nt	nt
Cc1ccc(-n2nc3c(c2NC(=O)C2(c4ccc(Cl)cc4)CCCC2)CS(=O)C3)c(C)c1 (stereo not given)	-2.0	0.3	-0.6	16.4	nt	nt
CCOC(=O)CCC(=O)N1CCC(Cn2cnc3ccccc32)CC1	4.1	-0.2	1.5	58.9*	6.7	12.7
O=S(=O)(NCCN1CCN(c2ccccc2F)CC1)c1ccccc1Cl	-4.5	-0.1	1.8	71.8*	2.4	-4.0
CC(=O)Nc1ccc(SCc2csc(Nc3ccc(C)cc3)n2)cc1	-62.9	-0.1	3.0	2.6	nt	nt
CC(=O)Nc1ccc(Nc2cc(C)nc(Nc3ccccc3)n2)cc1	-16.9	0.1	0.5	6.2	nt	nt
CCCC1CCC(C2CCC(=O)CC2)CC1 (stereo not given)	-5.2	0.1	2.7	53.5*	13.9	12.5
CCOC(=O)C1=C(C)N=c2s/c(=C\c3c(F)cccc3Cl)c(=O)n2C1c1ccc(C)cc1 (stereo not given)	-8.2	-0.1	-0.5	-11.6	nt	nt
Cc1cc(C(=O)NC(CC(C)C)C(=O)O)cc(C)c1[N+](=O)[O-] (stereo not given)	-5.2	-0.1	0.4	-21.3	nt	nt
Cc1ccccc1NC(=O)Nc1ccccc1C	-10.9	0.2	0.5	-9.8	nt	nt
CCOC(=O)CNS(=O)(=O)c1cc(-c2nnc(Nc3cccc(C)c3)c3ccccc23)ccc1C	2.2	0.1	-0.5	79.8*	-3.0	1.7
COc1cccc(CN2CCN(CCC(C)C)C(CCO)C2)c1O (stereo not given)	12.6	0.0	-1.2	-0.5	nt	nt
COc1ccc(CN2CCCC(C(=O)N3CCCCCC3)C2)cc1 (stereo not given)	7.0	-0.1	-0.4	73.2*	-7.0	-6.5
CCCN(Cc1cc(OC)c(OC)c(OC)c1)CC1CC1	2.0	-0.1	0.0	-31.1	nt	nt
Clc1cc2c(c3ncccc13)OCN(Cc1cccnc1)C2	83.5*	-1.2	-0.2	93.6*	96.3*	100.4*
O=C(CNCCCN1CCOCC1)Nc1ccc(N2CCCCCC2)cc1	-3.5	-0.1	-0.9	75.2*	5.3	25.0
SMILES	TEAD-YAP block	FBW7 act	GPR151 activ	MITF primary	MITF confirm	AS interf ctr	others
Cc1cc(OCCN2CCCCCC2)ccc1[N+](=O)[O-]	-3.5	-0.4	-1.1	19.7	nt	nt
COc1ccccc1N1C(=O)c2cccc3c(N(C)CCO)ccc(c23)C1=O	1.6	0.1	-1.0	74.0*	-0.6	0.5
COc1cccc(CN2CCC(N3CC(C)OC(C)C3)CC2)c1OC (stereo not given)	-5.4	-0.1	1.2	86.5*	-22.2	-3.5
CCOc1ccccc1CN1CCN(S(=O)(=O)c2ccc(Cl)cc2)CC1	-6.9	0.0	-1.4	61.4*	8.8	11.3
O=C(c1cccc(F)c1)N1CCN(Cc2cccc3ccccc23)CC1	6.6	0.8	-1.6	58.4*	-6.4	-4.3
CCN1CCN(CCOc2ccc(F)cc2)CC1	8.8	-0.2	2.6	80.7*	10.1	17.7
COc1ccccc1C1=N/C(=C/c2ccc([N+](=O)[O-])cc2)C(=O)N1c1cc(Cl)ccc1Cl	-1.6	-0.1	0.3	-4.8	nt	nt
CCOC(=O)c1ccc(NC(=S)Nc2cccc(OC)c2)cc1	61.8*	0.8	-0.9	6.5	nt	nt
O=C(/C=C/c1cccs1)N1CCC(Cn2cnc3ccccc32)CC1	4.1	-0.2	0.9	64.9*	9.1	10.0
O=C(COc1ncnc2ccc(Br)cc12)N1CCCC1	8.9	0.3	-0.2	14.5	nt	nt
CN1CCN(CC(=O)Nc2ccc(C(=O)N3CCCC3)cc2)CC1	5.3	0.7	-0.6	34.0	nt	nt
Cc1ccc(C(=O)COC(=O)CCC(=O)Nc2ccc(F)cc2)cc1[N+](=O)[O-]	2.9	-0.2	0.0	-25.6	nt	nt
CCOC(=O)c1cnc2c(C)cc(C)cc2c1Nc1ccc(N2CCCCC2)cc1	-7.5	-0.2	0.7	-1.4	nt	nt
Cc1cc(NCCO)n2c(nc3ccccc32)c1C#N	-4.2	-0.1	0.5	-6.1	nt	nt
Cc1cc(C)c(-c2csc(NC(=O)c3ccc(F)cc3)n2)c(C)c1	30.6	-0.1	-1.2	17.1	nt	nt
CCOc1cc(CN2CCN(Cc3ccccc3Cl)CC2)ccc1OC	-7.3	-0.1	-0.4	66.8*	7.6	11.8
O=C(c1ccc(F)cc1)N1CCN(Cc2cccc(F)c2)CC1	4.1	0.0	1.1	58.3*	4.1	4.3
COc1cc(CN2CCN(Cc3ccccc3C)CC2)cc(OC)c1OC	-7.1	-0.1	2.6	64.2*	-6.7	0.3
Cc1ccc(Cl)cc1N(CC(=O)Nc1ccccc1C(=O)O)S(C)(=O)=O	5.9	-0.2	0.7	18.7	nt	nt
COc1ccc2ccccc2c1CN1CCN(C(=O)c2ccncc2)CC1	-11.0	0.0	-0.8	64.6*	-4.8	-3.9
O=C(CNCc1cccnc1)Nc1ccc(C2CCCCC2)cc1	-0.1	0.0	1.0	59.2*	8.2	12.0
O=C(c1cccc(F)c1)N1CCN(Cc2cccc(Oc3ccccc3)c2)CC1	-15.7	-0.3	1.9	38.0	nt	nt
NNC(=O)c1cc(-c2ccccc2)nc2nc(N3CCCC3)sc12	-1.2	0.2	1.0	5.3	nt	nt
CC(C)c1ccc(NC(=O)/C=C/C(=O)O)cc1	2.6	0.0	0.0	3.4	nt	nt
COc1cccc(CN2CCN(C(=O)c3ccccc3)CC2)c1	-0.6	0.1	-0.2	60.5*	7.8	17.1
COCCNc1cc(-c2ccccn2)nc(-c2ccccn2)n1	21.6	-0.9	0.7	115.5*	117.8*	100.3*
COc1ccc2nc3sc(C(=O)N4CCCCC4)cc3cc2c1	-46.2	0.2	-1.2	4.0	nt	nt
Cc1ccc(C(=O)NCc2cccc(Cl)c2)s1	-21.9	0.2	0.4	6.6	nt	nt
CSc1nnc(C(C)(C)C)c(=O)n1/N=C/c1ccccc1[N+](=O)[O-]	6.2	0.0	-0.5	10.9	nt	nt
